The campaign covered roughly 5,500 compounds. About 2,000 (36%) were called active. Not shown: some 18% with an inconclusive outcome. Cut-off read from the data, not from the text of the source: active = normalized growth mostly below about 0.91 (no sharp cut-off); inconclusive = no clear call, values can overlap the other calls; inactive = mostly above about 0.92. The list shows a part of the results.
Experiment: chemical genetic growth profiling, strain panel (AID 1159580);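 note: tested at 20 µM; growth read once vehicle control cultures reached saturation at 30 °C; 1 = growth at the plate median or of vehicle wells; lower values mean less growth of the strain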
Settings: growth OD
[1] = S. cerevisiae deletion strains, locus YAL013W, strain DEP1, active compounds read low
[2] = S. cerevisiae deletion strains, locus YBR229C, strain ROT2, active compounds read low
[3] = S. cerevisiae deletion strains, locus YDL101C, strain DUN1, active compounds read low
[4] = S. cerevisiae deletion strains, locus YDR150W, strain NUM1, active compounds read low
[5] = S. cerevisiae deletion strains, locus YEL061C, strain CIN8, active compounds read low
[6] = S. cerevisiae deletion strains, locus YGR078C, strain PAC10, active compounds read low
[7] = S. cerevisiae deletion strains, locus YHR030C, strain SLT2, active compounds read low
[8] = S. cerevisiae deletion strains, locus YHR087W, strain rtc3, active compounds read low
[9] = S. cerevisiae deletion strains, locus YJR043C, strain POL32, active compounds read low
[10] = S. cerevisiae deletion strains, locus YJR075W, strain HOC1, active compounds read low
[11] = S. cerevisiae deletion strains, locus YLR039C, strain RIC1, active compounds read low
[12] = S. cerevisiae deletion strains, locus YLR058C, strain SHM2 (second series), active compounds read low
[13] = S. cerevisiae deletion strains, locus YLR085C, strain ARP6, active compounds read low
[14] = S. cerevisiae deletion strains, locus YLR262C, strain YPT6, active compounds read low
[15] = S. cerevisiae deletion strains, locus YML094W, strain GIM5, active compounds read low
[16] = S. cerevisiae deletion strains, locus YMR219W, strain ESC1, active compounds read low
[17] = S. cerevisiae deletion strains, locus YMR263W, strain SAP30, active compounds read low
[18] = S. cerevisiae deletion strains, locus YNL153C, strain GIM3, active compounds read low
[19] = S. cerevisiae deletion strains, locus YNL298W, strain CLA4 (second series), active compounds read low
[20] = S. cerevisiae deletion strains, locus YNL322C, strain KRE1, active compounds read low
[21] = S. cerevisiae deletion strains, locus YNR030W, strain Alg12, active compounds read low
[22] = S. cerevisiae deletion strains, locus YPL055C, strain LGE1, active compounds read low
[23] = S. cerevisiae deletion strains, locus YPL241C, strain CIN2, active compounds read low
[24] = S. cerevisiae deletion strains, locus YPR135W, strain CTF4, active compounds read low

Measured: normalized growth

O=C(O)c1ccccc1Sc1c(C(=O)O)cc([N+](=O)[O-])cc1[N+](=O)[O-]
inactive: [1] 1.01 | [2] 1.01 | [3] 1.02 | S. cerevisiae deletion strains, locus YDL134C, strain PPH21, active compounds read low 0.976 | [4] 0.988 | [5] 0.994 | [6] 1.01 | [7] 1.01 | [8] 0.993 | [9] 1 | [10] 1 | [11] 1 | [12] 0.994 | [13] 0.989 | [14] 0.984 | [15] 1.08 | [16] 1.01 | [17] 0.994 | [18] 1.03 | [19] 0.964 | [20] 1.02 | [21] 1.01 | [22] 1.02 | [23] 1.08 | [24] 1.09

O=[N+]([O-])c1cc(Cl)c(Sc2ccccc2)cc1Sc1ccccc1
inactive: [1] 0.995 | [2] 0.999 | S. cerevisiae deletion strains, locus YCL061C, strain MRC1, active compounds read low 0.974 | [3] 1.01 | [4] 0.983 | [5] 0.998 | [6] 0.999 | [7] 0.922 | [8] 0.998 | S. cerevisiae deletion strains, locus YJL187C, strain SWE1, active compounds read low 1.03 | [9] 0.992 | [10] 0.994 | [11] 0.998 | [12] 0.992 | [13] 1.03 | [14] 0.909 | [15] 1.03 | [16] 1.01 | [17] 1.01 | [18] 0.993 | [19] 1.01 | [20] 1.01 | [21] 0.977 | S. cerevisiae deletion strains, locus YOL006C, strain TOP1, active compounds read low 0.998 | [22] 1.01 | [23] 1.01 | [24] 0.925 | S. cerevisiae strains, strain wild type, active compounds read low 1.01

Source: PubChem BioAssay AID1159580 (chemical genetic matrix, 2015)
